# Data published in the supplement of paper PMC8253809.
# Columns and labels:
# Experiment in all cases: growth inhibition (% activity, log2 RLU normalised to DMSO / staurosporine); higher = more growth inhibition
# Settings in all cases: 33 µM
# [1] = test system: DIPGX29 (H3.3 K27M diffuse intrinsic pontine glioma line)
# Summary of the method: (§1)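 On Geltrex-coated 384-well plates, pHGG cell lines and H9-derived neural stem cells were grown with approved drugs pinned in at a single final concentration of about 33 μM, in triplicate, for 7 days at 37 °C, 5% CO2. Per-plate normalisation of log2-transformed CellTiter-Glo luminescence to % activity between solvent and positive control wells followed. Each growth-inhibition value is the median over the replicates.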
# [2] = test system: DIPGX37 (H3.3 K27M diffuse intrinsic pontine glioma line)
# Summary of the method: as §1
# [3] = test system: DIPGX7 (H3.3 K27M diffuse intrinsic pontine glioma line)
# Summary of the method: as §1
# [4] = test system: DIPGX9 (diffuse intrinsic pontine glioma line)
# Summary of the method: as §1
# [5] = test system: HGGX39 (paediatric high-grade glioma line)
# Summary of the method: as §1
# [6] = test system: HGGX6 (H3.3 G34R paediatric high-grade glioma line)
# Summary of the method: as §1
# [7] = test system: HNSC
# Summary of the method: as §1
# [8] = test system: SUDIPGIV (diffuse intrinsic pontine glioma line)
# Summary of the method: as §1
# [9] = test system: SUDIPGVI (diffuse intrinsic pontine glioma line)
# Summary of the method: as §1
# [10] = test system: SUDIPGXIII (diffuse intrinsic pontine glioma line)
# Summary of the method: as §1
Compound,growth inhibition [1] [%],growth inhibition [2] [%],growth inhibition [3] [%],growth inhibition [4] [%],growth inhibition [5] [%],growth inhibition [6] [%],growth inhibition [7] [%],growth inhibition [8] [%],growth inhibition [9] [%],growth inhibition [10] [%]
CC(C)OC(=O)C(C)(C)Oc1ccc(C(=O)c2ccc(Cl)cc2)cc1,3.79,2.12,2.17,2.82,2.79,-3.05,54.6,1.24,2.08,0.0771
C[C@H]1c2cccc(O)c2C(=O)C2=C(O)[C@]3(O)C(=O)C(C(N)=O)=C(O)[C@@H](N(C)C)[C@@H]3[C@@H](O)[C@@H]21,0.731,-0.495,1.55,1.62,6.11,0.474,25.5,10.2,-0.454,-2.03
CCCN(CCC)CCc1cccc2c1CC(=O)N2,-1.21,-2.23,1.15,0.189,2.83,-2.51,0.584,0.852,2.13,-0.826
CS(=O)(=O)c1ccc([C@@H](O)[C@@H](CF)NC(=O)C(Cl)Cl)cc1,3.83,-0.106,1.63,2.53,12.9,5.33,15.9,24.6,2.59,38
COc1ccc(C(=O)CC(=O)c2ccc(C(C)(C)C)cc2)cc1,-1.88,-1.81,-1.16,-0.752,-2.78,-0.501,-0.539,-0.769,-2.64,-0.991
CC(S)C(=O)NCC(=O)O (stereo not given),0.154,-1.2,-0.0217,1.07,2.86,0.336,0.528,-0.0269,-0.507,-0.969
C[C@]12CC[C@@H]3c4ccc(O)cc4CC[C@H]3[C@@H]1C[C@@H](O)[C@@H]2O,-2.64,-2.04,-1.85,-3.27,-3.05,-3.15,1.55,-0.339,-10.4,1.55
Nc1nc(CC(=O)Nc2ccc(CCNC[C@H](O)c3ccccc3)cc2)cs1,0.527,0.899,-0.176,0.63,1.04,-0.0848,-1.35,-0.627,0.0605,0.226
CCn1cc(C(=O)O)c(=O)c2cc(F)c(N3CCNC(C)C3)c(F)c21 (stereo not given),-4.04,-2.84,-0.94,-2.66,-4.99,-5.88,9.04,-2.28,-4.26,1.13
Cc1ccc(N(CC2=NCCN2)c2cccc(O)c2)cc1,-5.09,-4.29,-2.56,-2.27,-2.42,-3.2,1.6,-4.67,-4.28,-1.14
COC(=O)[C@H](c1ccccc1Cl)N1CCc2sccc2C1,-1.33,-0.314,-0.551,-0.762,-0.681,-0.144,-2.08,-1.84,0.653,1.29
O=C(O)[C@H](CC(=O)N1C[C@H]2CCCC[C@H]2C1)Cc1ccccc1,0.852,-5.28,0.289,1.86,1.09,0.619,1.48,1.74,1.16,-1.34
Cc1ccnc(NS(=O)(=O)c2ccc(N)cc2)n1,0.307,1.2,-0.936,0.0876,1.13,-0.277,-0.552,0.606,0.117,1.12
CO[C@H]1/C=C/O[C@@]2(C)Oc3c(C)c(O)c4c(O)c(c5c(nc6cc(C)ccn65)c4c3C2=O)NC(=O)/C(C)=C\C=C\[C@H](C)[C@H](O)[C@@H](C)[C@@H](O)[C@@H](C)[C@H](OC(C)=O)[C@@H]1C,-0.23,1.09,0.284,1.81,1.27,1.5,0.942,-1.07,1.39,-1.05
Cc1cc(N)c2ccccc2[n+]1CCCCCCCCCC[n+]1c(C)cc(N)c2ccccc21,39.6,46.2,35.4,41.1,55.5,36.2,57.8,50,50.9,52.5
COC(=O)C1=C(C)NC(C)=C(C(=O)OC(C)C)C1c1cccc2nonc12 (stereo not given),-2.46,-3.83,1.18,-3.89,-6.2,-4.5,-4.73,-4.11,-12.6,3.66
COc1ccc(-c2nc3ccc(C4=NNC(=O)CC4C)cc3[nH]2)cc1 (stereo not given),0.372,2.28,1.98,1.28,3.99,2.72,3,5.46,-4.45,0.884
NC(=O)N1c2ccccc2CC(=O)c2ccccc21,-3.02,-1.81,-2.16,-3.17,-2.13,-4.21,-3.92,-3.93,-1.28,-0.579
CN1c2cc(O)c(N=NC(N)=O)cc2CC1S(=O)(=O)O (stereo not given),-0.566,-0.439,-0.368,-0.808,-0.659,0.668,-5.18,-0.34,0.422,-12.4
Nc1nc2c(ncn2COC(CO)CO)c(=O)[nH]1,-0.593,2.32,-1.01,1.05,1.32,1.03,-1.32,-0.797,-0.103,1.94

Compound,growth inhibition [1] [%],growth inhibition [2] [%],growth inhibition [3] [%],growth inhibition [4] [%],growth inhibition [5] [%],growth inhibition [6] [%],growth inhibition [7] [%],growth inhibition [8] [%],growth inhibition [9] [%],growth inhibition [10] [%]
CC[C@H](C)C[C@H](C)CCCCCCCCC(=O)N[C@H]1C[C@@H](O)[C@@H](NCCN)NC(=O)[C@@H]2[C@@H](O)CCN2C(=O)[C@H]([C@H](O)CCN)NC(=O)[C@H]([C@H](O)[C@@H](O)c2ccc(O)cc2)NC(=O)[C@@H]2C[C@@H](O)CN2C(=O)[C@H]([C@@H](C)O)NC1=O,-0.204,-0.0661,3.78,1.06,2.93,-1.44,7.21,-1.11,-4.4,0.336
CC(=O)O[C@H]1CC[C@@]2(C)C(=CC[C@@H]3[C@@H]2CC[C@]2(C)C(c4cccnc4)=CC[C@@H]32)C1,0.369,-0.0357,-0.259,0.906,2.75,-0.409,-1.27,-0.864,-0.189,-0.391
Cc1nnc(NS(=O)(=O)c2ccc(N)cc2)s1,2.52,1.32,1.72,2.78,0.783,-1.19,44.8,2.1,1.77,-1.87
C=C1/C(=C\C=C2/CCC[C@]3(C)[C@@H]([C@H](C)CCCC(C)C)CC[C@@H]23)C[C@@H](O)C[C@@H]1O,-0.46,2.45,4.43,1.86,3.21,3.92,1.06,0.347,1.52,0.72
O=C(O)C(=O)O.[NH-]C1CCCCC1[NH-].[Pt+2] (stereo not given),-0.101,2.05,-0.541,7.2,-0.76,1.66,1.98,-1.88,0.474,1.07
CCCCN1CCCCC1C(=O)Nc1c(C)cccc1C (stereo not given),-1.45,-1.09,-1.58,0.909,1.03,0.943,-1.77,-2.22,-1.08,7.3
N=C(N)N,-0.83,2.64,1.54,0.0493,0.625,-0.897,7.78,1.72,-0.000495,-1.47
COc1ccc2c(c1)c(CC(=O)O)c(C)n2C(=O)c1ccc(Cl)cc1,-3.09,-0.682,0.11,-3.3,-3.42,-2.79,-3.23,-6.71,-7.35,2.32
O=C(O)c1cc(-c2ccccc2)nc2ccccc12,0.382,2.97,0.465,2.04,1.46,1.01,-0.619,-1.08,2.54,0.975
CC(=O)OCC(=O)[C@@]1(O)CC[C@H]2[C@@H]3CCC4=CC(=O)CC[C@]4(C)[C@H]3C(=O)C[C@@]21C,-5.36,-1.7,-1.09,-3.1,-6.61,-4.47,6.87,-5.64,-7.69,-0.171
CN1CCN(C2=Nc3cc(Cl)ccc3Nc3ccccc32)CC1,3.8,0.486,1.02,-2.02,1.24,0.753,-1.26,-0.494,-5.31,-1.11
Cc1ccc(C)c(OCCCC(C)(C)C(=O)O)c1,-0.441,-0.0995,0.0111,0.88,0.357,-0.472,-1.45,-0.859,0.864,0.0955
C[C@](N)(Cc1ccc(O)c(O)c1)C(=O)O,0.0946,1.72,-0.426,-0.748,-1.35,-1.03,0.654,-0.812,1.41,-0.739
CN1CCC(=C2c3ccccc3CCc3cccnc32)CC1,-2.68,0.139,0.133,-1.74,-1.55,-5.77,24.2,-1.91,-8.64,1.19
COc1cc2nc(N3CCN(C(=O)C4COc5ccccc5O4)CC3)nc(N)c2cc1OC (stereo not given),0.458,2.32,1.34,0.0132,2.47,1.58,-0.951,-3.82,1.52,2.13
CCC[S+]([O-])c1ccc2[nH]c(NC(=O)OC)nc2c1 (stereo not given),3.39,3.5,1.48,2.55,0.691,2.32,3.73,2.81,-0.51,2.63
O=C(O[C@H]1CN2CCC1CC2)N1CCc2ccccc2[C@@H]1c1ccccc1,1.49,-0.261,-0.506,-0.425,1.75,0.102,-0.949,-0.487,1.06,1.13
CCOC(=O)C1=C(C)NC(C)=C(C(=O)OCC)C1c1ccccc1/C=C/C(=O)OC(C)(C)C,5.9,-3.39,7.49,4.68,24.1,2.24,46.6,12.7,1.91,7.34
Nc1nc(N)c2nc(-c3ccccc3)c(N)nc2n1,5.33,1.67,1.42,1.23,3.58,1.3,3.87,3.03,5.65,0.714
